Results taken from PubChem BioAssay.

Target: Torsin-1A (Homo sapiens) (UniProt O14656)
Experiment: TOR1A wild-type binding on microarray – cell lysate, small-molecule microarray, lysate, 635/667 nm, primary screen (AID 1149)
Settings: COS7 hTOR1A-WT lysate, 635 nm fluorescence, higher = more signal

Torsin-1A (Homo sapiens), sequence (O14656 whole entry, looked up): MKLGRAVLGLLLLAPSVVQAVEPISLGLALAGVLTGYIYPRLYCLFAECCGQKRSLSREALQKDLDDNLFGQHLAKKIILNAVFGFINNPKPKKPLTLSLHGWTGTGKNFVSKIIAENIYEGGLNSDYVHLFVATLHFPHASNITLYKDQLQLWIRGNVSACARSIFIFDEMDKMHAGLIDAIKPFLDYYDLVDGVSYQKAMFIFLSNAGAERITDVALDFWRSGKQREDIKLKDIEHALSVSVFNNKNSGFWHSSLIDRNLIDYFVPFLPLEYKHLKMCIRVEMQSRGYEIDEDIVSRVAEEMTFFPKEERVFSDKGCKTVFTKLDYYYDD

| Compound | composite z-score |
| --- | --- |
| CC(=O)NCCCC[C@@H]1NC(=O)[C@@H]2C[C@H](C(=O)NCCCCCCN)[C@H](c3cccc(OCCO)c3)N2C1=O | 0.475 |
| CN(C)CCCCNC(=O)[C@H]1C[C@H]2C(=O)N[C@@H](CCCC[N+](C)(C)C)C(=O)N2[C@H]1c1ccc(O)cc1 | 0.278 |
| CC(C)N1CC=CC23O[C@@H]4/C=C\CCCOC(=O)C4[C@H]2C(=O)N(CCCCCCO)[C@@H]3C1=O (some centres not stated) | -0.14 |
| O=C(CS)NCCCCCCNC(=O)[C@@H]1C[C@@H]2C(=O)NCC(=O)N2[C@@H]1c1ccc(O)cc1 | 0.397 |
| COc1ccc([Si](C)(C)[C@H]2[C@H](CCO)O[C@@]3(C(=O)N(Cc4ccccc4)c4ccc(N5C(=O)c6ccccc6Oc6ccccc65)cc43)[C@@H]2C)cc1 | -0.218 |
| NC(=O)[C@H]1[C@@H]2C(=O)O[C@@H](c3ccccc3)[C@@H](c3ccccc3)N2[C@@H](c2ccc(O)cc2)[C@]12C(=O)Nc1ccccc12 | -1.54 |
| [N-]=[N+]=NCc1ccccc1[C@@H]1OC(c2ccc(OCCCO)cc2)=N[C@]1(Cc1ccccc1)C(=O)NCCN1CCOCC1 | 0.0739 |
| O=C1C2C=CC(C(O)c3ccc4c(c3)OCO4)N(Nc3ccccc3)C2C(=O)N1c1ccccc1 (configuration not stated) | -0.277 |
| O=C(CS)NCCCCCNC(=O)[C@@H]1C[C@@H]2C(=O)N[C@@H](Cc3ccccc3)C(=O)N2[C@@H]1c1cccc(OCCO)c1 | 0.7 |
| NCCCCCNC(=O)[C@@H]1C[C@@H]2C(=O)N3CCC[C@H]3C(=O)N2[C@@H]1c1ccc(O)cc1 | 0.778 |
| COc1cc(NN2C(C(O)c3ccccc3)C=CC3C(=O)N(C)C(=O)C32)cc(OC)c1OC (configuration not stated) | -0.0091 |
| CC=CC(O)C1C=CC2C(=O)NC(=O)C2N1Nc1ccccn1 (configuration not stated) | 0.599 |
| COCCOC(=O)N1C(=O)[C@@]2(c3ccccc31)[C@H](c1ccccc1OCCO)N1[C@H](c3ccccc3)[C@H](c3ccccc3)OC(=O)[C@H]1[C@@H]2C(N)=O | -0.401 |
| COc1cc(NN2C(C(O)c3ccc(I)cc3)C=CC3C(=O)N(c4ccccc4)C(=O)C32)cc(OC)c1OC (configuration not stated) | 0.544 |
| [N-]=[N+]=NCc1ccccc1[C@@H]1OC(c2ccc(OCCCO)cc2)=N[C@]1(Cc1ccccc1N=[N+]=[N-])C(=O)NCCN1CCOCC1 | 1.06 |
| C=C(/C(=C/C[C@H](OC(=O)c1ccncc1)c1ccccc1OCCO)c1cnc2ccccc2c1)C(C)C | 1.06 |
| C=CCNC(=O)[C@@H]1[C@H]2C(=O)O[C@H](c3ccccc3)[C@H](c3ccccc3)N2[C@H](c2ccc(OCCO)cc2)[C@@]12C(=O)N(C(=O)OCCOC)c1ccc(C#CCCO)cc12 | 0.625 |
| C=C[C@H](C)[C@H](OC(=O)Nc1ccc(OC)cc1)c1ccc(OCCO)cc1 | 0.763 |
| COc1ccc(C#Cc2ccc3c(c2)[C@]2(C(=O)N3)[C@H](C(=O)N3CCCCCCC3)[C@H]3C(=O)O[C@H](c4ccccc4)[C@H](c4ccccc4)N3[C@@H]2c2ccc(O)cc2)cc1 | 0.589 |
| NCCCCCNC(=O)[C@H]1C[C@H]2C(=O)N[C@@H](Cc3ccccc3)C(=O)N2[C@H]1c1ccc(O)cc1 | 0.756 |
| CC(C)c1ccc(NN2C(C(O)Cc3ccccc3)C=CC3C(=O)N(c4ccccc4)C(=O)C32)cc1 (configuration not stated) | 0.14 |
| Cc1ccc(S[C@]2(C(=O)NCc3ccccc3)CC(=O)N(Cc3cc(C(F)(F)F)cc(C(F)(F)F)c3)[C@@H]2c2ccc(CO)cc2I)cc1 | -0.199 |
| COCCCNC(=O)[C@@]1(c2ccc([N+](=O)[O-])cc2)CC(=O)N(C(C)C)[C@@H]1c1ccc(CO)cc1 | 0.722 |
| CN1C(=O)C2C=CC(C(O)c3ccc(I)cc3)N(Nc3ccccc3)C2C1=O (configuration not stated) | 0.338 |
| CCOC(=O)C1=C[C@@H](c2ccccc2)N(S(=O)(=O)c2ccc(C)cc2)[C@H]1c1ccccc1 | 0.0157 |
| CC1CC/C=C\[C@H]2OC34C=CCN(C(C)(C)C)C(=O)[C@H]3N(C(CO)C(C)C)C(=O)[C@@H]4C2C(=O)O1 (some centres not stated) | 0.0733 |
| COC(=O)[C@@]1(Cc2ccc(F)cc2)[C@H]2c3cc(C(=O)N4CCCC4)n(CC4CC4)c3C[C@H]2CN1C(=O)c1ccccc1 | 0.111 |
